Hit rate of the full screen: of about 16,000 compounds, about 2,600 (16%) were called active. Inconclusive results (about 20%) are left out. Only a sample is shown. Values without a mark were called inactive. Calls follow the shape of the dose curve; as a rule, active = well fitted curve in the direction sought with a large enough effect; inconclusive = small, poorly fitted or top-dose-only effect, or effect the other way; inactive = no such curve, though single readings can be large or run the other way.
The compounds below were run against Cytochrome P450 2D6 (Homo sapiens) (UniProt P10635) (assay: Cytochrome panel assay with activity outcomes). Conditions: recombinant CYP, pro-luciferin dealkylation, luminescence, p450-cyp2d6; series mostly up to 57.1 µM.
Chain of Cytochrome P450 2D6 (Homo sapiens) (P10635 whole entry, looked up): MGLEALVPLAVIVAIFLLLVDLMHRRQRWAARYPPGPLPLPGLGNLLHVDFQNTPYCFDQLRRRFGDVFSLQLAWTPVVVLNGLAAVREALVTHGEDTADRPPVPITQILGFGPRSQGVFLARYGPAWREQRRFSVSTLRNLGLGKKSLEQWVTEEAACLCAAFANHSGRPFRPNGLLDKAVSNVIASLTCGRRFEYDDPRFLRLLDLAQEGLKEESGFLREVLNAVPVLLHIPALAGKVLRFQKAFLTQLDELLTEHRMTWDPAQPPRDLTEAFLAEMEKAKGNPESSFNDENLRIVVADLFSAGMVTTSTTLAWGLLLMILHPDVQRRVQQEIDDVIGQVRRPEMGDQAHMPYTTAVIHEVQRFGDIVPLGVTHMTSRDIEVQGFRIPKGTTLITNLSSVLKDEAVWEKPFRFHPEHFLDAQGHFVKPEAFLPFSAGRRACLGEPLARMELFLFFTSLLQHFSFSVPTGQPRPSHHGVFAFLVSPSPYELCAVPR
With `COc1ccc(OC(=O)c2ccncc2)cc1` the AC50 was “inactive”.
For `CCOc1cc2[nH]c(=O)n(CCCC(=O)NCc3ccc(OC)cc3)c(=O)c2cc1OCC`, the AC50 was “inactive”.
`c1ccc(-c2csc(Nc3nc(N4CCOCC4)nc(N4CCOCC4)n3)n2)cc1` was tested, and the AC50 was “inactive”.
`CCOc1ccc(-c2c[n+](=O)c3c(n2[O-])CCCC3)c(OCC)c1` was tested, and the AC50 was “inactive”.
In the case of `NNC(=O)c1ccc[n+](CCc2ccccc2)c1`, the AC50 is reported as 2 µM (active).
In the case of `CCOC(=O)c1c(C)nc2sc3c(=O)n(-c4ccc(OC)cc4)nnc3c2c1-c1ccc(OC)cc1`, the AC50 is reported as “inactive”.
With `O=C(CCc1ccccc1)NNC(=O)C1CCCCC1` the AC50 was “inactive”.
With `N=C(N)SCCN` the AC50 was “inactive”.
In the case of `C[C@H]1COC(=O)[C@H]2CCCN2C(=O)[C@@H](C)COC(=O)[C@H](Cc2ccccc2)NC1=O`, the activity, negative = inhibition is reported as 2.57% [at 11.4 µM].
In the case of `Nc1nc2c(ncn2COC(CO)CO)c(=O)[nH]1`, the AC50 is reported as “inactive”.
In the case of `O=c1c(-c2ccccc2)nc2cnc(N3CCOCC3)nc2n1Cc1cccs1`, the AC50 is reported as “inactive”.
In the case of `CCOC(=O)c1ccc(Nc2nc(=O)c3cccnc3s2)cc1`, the AC50 is reported as “inactive”.
In the case of `N/C(=N\OC(=O)Cc1ccc(-c2ccccc2)cc1)c1cccc([N+](=O)[O-])c1`, the AC50 is reported as “inactive”.
`N#CCCn1c(=O)c(-c2cc(F)cc(F)c2)nc2cnc(OCc3ccccc3)nc21` was tested, and the AC50 was “inactive”.
In the case of `O=C(Nc1ccc(Cl)cc1)c1cnc(-c2ccccc2)nc1-c1ccccc1`, the AC50 is reported as “inactive”.
With `CC(C)NC(=O)CC(=O)N/N=C/c1ccc(F)cc1` the AC50 was “inactive”.
`CCc1c(C)sc(NC(=O)OC)c1C(N)=O` was tested, and the AC50 was “inactive”.
In the case of `O=c1c(-c2ccccc2)nc2cnc(N3CCOCC3)nc2n1C[C@H]1CCCO1`, the AC50 is reported as “inactive”.
In the case of `O=[N+]([O-])c1cccc(-c2nc(-c3cccs3)c(-c3cccs3)[nH]2)c1`, the AC50 is reported as 15.8 µM (active).
`CN1CCCN([C@@H](c2ccccc2)c2ccc(Cl)cc2)CC1` was tested, and the AC50 was 0.251 µM (active).
With `O=C(C[n+]1cccc(NC(=O)c2ccccc2)c1)c1ccc(NC(=O)c2ccccc2)cc1` the AC50 was 14.1 µM (active).
In the case of `CCOC(=O)Cc1cc(=O)n2[nH]c(C)c(-c3ccccc3)c2n1`, the AC50 is reported as “inactive”.
For `CCOC(=O)C1=C(CSc2nc3ccccc3s2)NC(=O)NC1c1cccc([N+](=O)[O-])c1` (stereo not drawn), the AC50 was “inactive”.
In the case of `CC(CCc1ccccc1)NC(=O)/C=C/c1ccccc1` (stereo not drawn), the AC50 is reported as “inactive”.
With `CCCCOC(=O)CSc1nnc(-c2cc(OC)c(OC)c(OC)c2)o1` the AC50 was “inactive”.
For `CCOc1ccc(CSC(CC(=O)O)C(=O)O)cc1` (stereo not drawn), the AC50 was “inactive”.
With `c1ccc2sc(SCN(C3CCCCC3)C3CCCCC3)nc2c1` the AC50 was 1.58 µM (active).
`O=C(CSc1ccccc1C(=O)O)NCc1ccco1` was tested, and the AC50 was “inactive”.
% is scaled to controls: 0 for no effect and ±100 for the full control effect.
